# Experimental data reported in the supplement of paper PMC10849652.
# Targets with a hit are over-represented here; the source holds about 8,800 in all. About 0.5% of all pairs of compound and target were hits. A number with no mark means an inactive call.
# Assays:
# Assay in all cases: log2 fold change, soluble protein after heating vs DMSO (PISA); higher = thermal stabilisation; K562 lysate, 10 uM; active = over 0.2 and 3.5 SD of the protein, either way, in both replicates (recomputed)
# [1] = compound: CS(=O)(=O)CCNCc1ccc(-c2ccc3ncnc(Nc4ccc(OCc5cccc(F)c5)c(Cl)c4)c3c2)o1 [lapatinib]
# How it was run: (§1)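 A 30 min treatment with 10 μM compound was applied to crude K562 extract at 1 mg/mL protein in PBS pH 7.4 with 1 mM MgCl2. Heating for 3 min spanned 48°C-58°C, after which aliquots were pooled, adjusted to 0.5% NP-40 at 4°C and spun at 21,000xg for 90 min. TMTpro 16plex LC-MS/MS of the supernatant, with channel sums equalised, gave values recorded as log-two fold change in thermal stability against solvent controls, from duplicates.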
# [2] = compound: CS(=O)(=O)N1CCN(Cc2cc3nc(-c4cccc5[nH]ncc45)nc(N4CCOCC4)c3s2)CC1 [pictilisib]
# How it was run: as §1
# [3] = compound: C[C@@H](Oc1cc(-c2cnn(C3CCNCC3)c2)cnc1N)c1c(Cl)ccc(F)c1Cl [crizotinib]
# How it was run: as §1
# [4] = compound: C[C@H](C1=CC=C(C=C1)C(=O)NC2=C3C=CNC3=NC=C2)N
# How it was run: as §1
# [5] = compound: C[C@H](Nc1ncnc2nc[nH]c12)c1cc2cccc(Cl)c2c(=O)n1-c1ccccc1 [duvelisib]
# How it was run: as §1
# [6] = compound: Cc1cc(Nc2cc(CN3CCOCC3)c3nc(C)c(Cc4ccc(Cl)cc4F)n3n2)n[nH]1 [gandotinib]
# How it was run: as §1
# [7] = compound: Cc1cc(Nc2cc(N3CCN(C)CC3)nc(Sc3ccc(NC(=O)C4CC4)cc3)n2)n[nH]1 [tozasertib]
# How it was run: as §1
# [8] = compound: Cc1ccc(-n2nc(C(C)(C)C)cc2NC(=O)Nc2ccc(OCCN3CCOCC3)c3ccccc23)cc1 [doramapimod]
# How it was run: as §1
# [9] = compound: Cc1ccc(NC(=O)c2ccc(CN3CC[C@H](N(C)C)C3)c(C(F)(F)F)c2)cc1Nc1nccc(-c2cncnc2)n1 [bafetinib]
# How it was run: as §1
# [10] = compound: Cc1cccc(CC(=O)N2CCc3c2ccc(-c2cn(C)c4ncnc(N)c24)c3F)n1
# How it was run: as §1
# UniProt O60547, sequence (O60547 whole entry, looked up): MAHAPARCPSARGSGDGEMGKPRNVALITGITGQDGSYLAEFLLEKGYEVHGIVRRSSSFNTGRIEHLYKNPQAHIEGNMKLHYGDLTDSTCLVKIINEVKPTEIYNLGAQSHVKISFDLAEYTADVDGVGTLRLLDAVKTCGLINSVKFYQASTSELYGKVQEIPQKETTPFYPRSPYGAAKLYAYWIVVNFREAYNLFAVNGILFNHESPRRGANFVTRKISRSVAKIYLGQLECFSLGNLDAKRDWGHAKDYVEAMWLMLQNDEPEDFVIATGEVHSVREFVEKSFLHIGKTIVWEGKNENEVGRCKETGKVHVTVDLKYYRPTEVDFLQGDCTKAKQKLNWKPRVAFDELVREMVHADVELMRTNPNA
# UniProt P49915, sequence (P49915 whole entry, looked up): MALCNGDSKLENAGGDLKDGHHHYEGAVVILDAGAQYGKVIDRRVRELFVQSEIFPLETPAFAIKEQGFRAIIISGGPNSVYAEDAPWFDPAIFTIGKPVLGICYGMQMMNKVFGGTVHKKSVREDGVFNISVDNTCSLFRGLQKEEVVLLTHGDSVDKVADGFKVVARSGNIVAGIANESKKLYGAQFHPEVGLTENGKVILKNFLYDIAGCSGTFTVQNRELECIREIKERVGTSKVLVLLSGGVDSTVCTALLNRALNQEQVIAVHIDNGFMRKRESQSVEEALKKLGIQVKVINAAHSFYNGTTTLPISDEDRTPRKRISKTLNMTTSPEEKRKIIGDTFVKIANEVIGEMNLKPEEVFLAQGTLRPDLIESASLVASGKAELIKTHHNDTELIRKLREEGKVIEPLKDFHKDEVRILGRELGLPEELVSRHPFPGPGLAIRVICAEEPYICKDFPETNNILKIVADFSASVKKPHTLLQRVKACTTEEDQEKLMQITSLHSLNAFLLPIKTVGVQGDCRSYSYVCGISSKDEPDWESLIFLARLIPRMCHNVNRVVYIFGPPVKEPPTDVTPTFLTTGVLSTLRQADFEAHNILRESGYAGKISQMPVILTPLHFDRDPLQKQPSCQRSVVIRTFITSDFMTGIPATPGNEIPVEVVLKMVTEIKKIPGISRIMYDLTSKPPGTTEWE
# UniProt P50053, sequence (P50053 whole entry, looked up): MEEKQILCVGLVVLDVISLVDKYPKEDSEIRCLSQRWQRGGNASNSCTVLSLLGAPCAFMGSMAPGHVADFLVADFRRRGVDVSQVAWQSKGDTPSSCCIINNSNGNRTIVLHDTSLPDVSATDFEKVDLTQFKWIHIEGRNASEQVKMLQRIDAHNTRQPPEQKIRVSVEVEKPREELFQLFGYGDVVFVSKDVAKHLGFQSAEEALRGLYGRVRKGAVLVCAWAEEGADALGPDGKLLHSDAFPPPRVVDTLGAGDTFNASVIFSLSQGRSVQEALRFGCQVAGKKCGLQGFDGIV
# UniProt P23677, sequence (P23677 whole entry, looked up): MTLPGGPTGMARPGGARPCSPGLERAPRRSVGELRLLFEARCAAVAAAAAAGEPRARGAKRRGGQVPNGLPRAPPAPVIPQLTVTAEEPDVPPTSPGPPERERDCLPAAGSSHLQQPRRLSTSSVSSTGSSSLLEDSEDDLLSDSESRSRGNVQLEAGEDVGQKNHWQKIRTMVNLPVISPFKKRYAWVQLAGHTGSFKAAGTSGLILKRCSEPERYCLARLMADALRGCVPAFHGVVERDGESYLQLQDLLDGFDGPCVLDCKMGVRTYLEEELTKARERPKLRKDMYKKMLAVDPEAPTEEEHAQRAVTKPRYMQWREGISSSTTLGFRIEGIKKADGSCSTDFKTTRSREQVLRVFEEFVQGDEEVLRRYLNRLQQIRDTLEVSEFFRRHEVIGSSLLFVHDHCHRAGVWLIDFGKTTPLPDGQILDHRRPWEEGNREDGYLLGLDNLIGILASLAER
# UniProt Q99729, sequence (Q99729 whole entry, looked up): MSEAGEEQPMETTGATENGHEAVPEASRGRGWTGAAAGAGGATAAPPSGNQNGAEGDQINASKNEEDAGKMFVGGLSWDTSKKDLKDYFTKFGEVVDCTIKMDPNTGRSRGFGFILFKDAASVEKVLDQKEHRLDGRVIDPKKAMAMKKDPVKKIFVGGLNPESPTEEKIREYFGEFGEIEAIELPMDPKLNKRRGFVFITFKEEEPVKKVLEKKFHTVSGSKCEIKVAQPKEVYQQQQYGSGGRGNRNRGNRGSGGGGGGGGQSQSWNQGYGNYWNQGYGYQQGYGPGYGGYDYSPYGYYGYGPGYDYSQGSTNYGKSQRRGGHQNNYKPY
# UniProt O94927, sequence (O94927 whole entry, looked up): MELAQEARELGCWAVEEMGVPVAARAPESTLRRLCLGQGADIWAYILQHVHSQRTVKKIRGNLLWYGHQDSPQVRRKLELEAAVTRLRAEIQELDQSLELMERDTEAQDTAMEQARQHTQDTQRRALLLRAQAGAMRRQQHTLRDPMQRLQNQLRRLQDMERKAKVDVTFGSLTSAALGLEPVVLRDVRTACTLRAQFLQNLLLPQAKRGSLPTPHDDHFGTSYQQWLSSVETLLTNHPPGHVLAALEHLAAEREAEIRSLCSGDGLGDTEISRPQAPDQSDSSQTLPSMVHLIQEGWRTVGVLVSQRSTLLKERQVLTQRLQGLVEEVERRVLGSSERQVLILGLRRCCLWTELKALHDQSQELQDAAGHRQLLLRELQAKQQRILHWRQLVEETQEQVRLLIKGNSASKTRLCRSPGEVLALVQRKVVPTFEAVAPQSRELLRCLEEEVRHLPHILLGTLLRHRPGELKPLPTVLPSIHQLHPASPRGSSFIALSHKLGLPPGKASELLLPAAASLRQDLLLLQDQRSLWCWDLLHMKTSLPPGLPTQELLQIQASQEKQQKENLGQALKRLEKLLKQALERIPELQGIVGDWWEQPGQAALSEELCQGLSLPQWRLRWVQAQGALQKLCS
# UniProt P09429, sequence (P09429 whole entry, looked up): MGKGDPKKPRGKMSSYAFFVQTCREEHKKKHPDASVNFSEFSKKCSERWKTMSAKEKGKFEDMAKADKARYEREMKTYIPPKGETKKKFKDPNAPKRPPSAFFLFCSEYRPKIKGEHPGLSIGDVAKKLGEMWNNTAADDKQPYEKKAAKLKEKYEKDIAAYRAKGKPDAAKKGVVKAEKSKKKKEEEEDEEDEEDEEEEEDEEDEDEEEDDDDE
# UniProt P41229, sequence (P41229 whole entry, looked up): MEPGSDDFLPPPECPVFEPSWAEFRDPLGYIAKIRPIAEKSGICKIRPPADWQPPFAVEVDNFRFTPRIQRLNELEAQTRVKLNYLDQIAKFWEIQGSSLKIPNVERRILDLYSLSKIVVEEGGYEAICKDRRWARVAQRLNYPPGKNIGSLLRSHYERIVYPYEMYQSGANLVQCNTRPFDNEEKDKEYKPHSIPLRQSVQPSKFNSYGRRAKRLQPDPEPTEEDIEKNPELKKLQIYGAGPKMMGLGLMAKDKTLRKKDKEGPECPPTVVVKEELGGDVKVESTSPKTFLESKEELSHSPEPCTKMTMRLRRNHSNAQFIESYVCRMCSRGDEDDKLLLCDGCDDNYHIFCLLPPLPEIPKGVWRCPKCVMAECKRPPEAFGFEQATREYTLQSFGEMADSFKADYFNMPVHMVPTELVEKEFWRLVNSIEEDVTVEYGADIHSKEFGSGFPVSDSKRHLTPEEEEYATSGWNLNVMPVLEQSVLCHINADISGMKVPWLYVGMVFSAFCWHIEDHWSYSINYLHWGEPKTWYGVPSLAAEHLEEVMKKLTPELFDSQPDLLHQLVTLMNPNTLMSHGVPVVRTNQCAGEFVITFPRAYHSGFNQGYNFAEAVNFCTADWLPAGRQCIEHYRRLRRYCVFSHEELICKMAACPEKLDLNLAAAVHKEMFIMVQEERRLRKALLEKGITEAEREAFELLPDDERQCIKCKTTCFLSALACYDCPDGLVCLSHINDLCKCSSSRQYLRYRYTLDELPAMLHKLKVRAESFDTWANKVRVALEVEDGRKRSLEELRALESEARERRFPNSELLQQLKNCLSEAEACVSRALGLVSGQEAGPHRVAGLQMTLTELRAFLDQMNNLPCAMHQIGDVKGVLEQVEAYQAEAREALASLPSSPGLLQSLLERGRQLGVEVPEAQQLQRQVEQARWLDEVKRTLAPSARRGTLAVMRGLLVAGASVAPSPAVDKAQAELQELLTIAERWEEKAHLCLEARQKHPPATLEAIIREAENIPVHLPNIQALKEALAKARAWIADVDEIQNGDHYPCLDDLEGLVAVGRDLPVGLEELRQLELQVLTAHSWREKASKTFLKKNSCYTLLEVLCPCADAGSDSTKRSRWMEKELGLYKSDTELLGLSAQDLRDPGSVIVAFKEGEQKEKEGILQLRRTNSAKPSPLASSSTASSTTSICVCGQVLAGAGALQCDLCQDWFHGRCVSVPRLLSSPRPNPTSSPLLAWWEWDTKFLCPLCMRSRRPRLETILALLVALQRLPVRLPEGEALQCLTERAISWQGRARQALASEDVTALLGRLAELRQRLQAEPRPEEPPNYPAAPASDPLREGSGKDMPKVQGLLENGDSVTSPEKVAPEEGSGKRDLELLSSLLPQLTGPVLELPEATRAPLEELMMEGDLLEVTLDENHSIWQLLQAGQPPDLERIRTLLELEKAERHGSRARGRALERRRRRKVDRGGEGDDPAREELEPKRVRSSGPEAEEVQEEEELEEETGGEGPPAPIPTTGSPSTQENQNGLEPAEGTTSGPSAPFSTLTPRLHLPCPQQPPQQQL
# UniProt P13598, sequence (P13598 whole entry, looked up): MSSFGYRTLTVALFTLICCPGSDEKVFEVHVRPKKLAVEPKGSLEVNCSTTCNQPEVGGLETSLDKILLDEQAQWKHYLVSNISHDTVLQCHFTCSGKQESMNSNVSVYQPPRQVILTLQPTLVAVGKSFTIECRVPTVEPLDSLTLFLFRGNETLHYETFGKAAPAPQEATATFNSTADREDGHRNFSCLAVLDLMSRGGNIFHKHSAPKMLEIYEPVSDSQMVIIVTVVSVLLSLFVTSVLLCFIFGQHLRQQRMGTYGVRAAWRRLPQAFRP
Target,log2 fold change [1],log2 fold change [2],log2 fold change [3],log2 fold change [4],log2 fold change [5],log2 fold change [6],log2 fold change [7],log2 fold change [8],log2 fold change [9],log2 fold change [10]
HAUS7 isoform 2 (UniProt Q99871),0.022,0.012,-0.053,0.102,-0.063,-0.156,-0.113,0.072,-0.139,0.015
KCT2 (UniProt Q8NC54),-0.005,-0.018,0.048,-0.331 (active),0.018,0.277 (active),0.005,-0.028,-0.023,0.099
ICAM2 (UniProt P13598),-0.008,-0.08,-0.002,0.293 (active),-0.035,-0.04,-0.01,-0.014,0.013,-0.075
HMBOX1 isoform 5 (UniProt Q6NT76),0.254 (active),-0.097,0.023,0,0.021,0.052,0.035,-0.013,0.112,0.129
GMPS (UniProt P49915),-0.008,-0.014,0.007,0.115,0.006,-0.071,-0.001,-0.036,-0.012,-0.032
HNRNPM (UniProt P52272),-0.001,0.063,0.025,-0.011,-0.022,0.02,-0.019,-0.113,-0.029,0.053
KHK isoform 2 (UniProt P50053),-0.066,-0.015,-0.032,0.248 (active),0,-0.058,0.018,0.031,0.001,-0.163
IGF2BP2 isoform 6 (UniProt Q9Y6M1),0.084,,,,,,,,,
HNRNPAB isoform 3 (UniProt Q99729),0.007,0.01,0.04,-0.068,-0.009,0.019,-0.02,-0.058,-0.002,0.033
H4C1 (UniProt P62805),-0.043,-0.069,0.032,0.003,-0.16,0,-0.027,0.006,0.059,-0.044
KDM5C (UniProt P41229),-0.085,-0.071,-0.043,0.034,-0.001,-0.135,0.016,0.04,-0.061,0.001
HAUS5 (UniProt O94927),-0.036,-0.017,-0.071,0.05,0.044,-0.098,-0.002,0.032,-0.042,-0.029
ITPKA (UniProt P23677),-0.043,-0.055,-0.012,-0.012,-0.038,-0.012,0.051,0.016,-0.043,0.051
HMGB1 (UniProt P09429),0.017,0.02,-0.024,0.304 (active),0.028,-0.097,0.03,-0.014,0.079,-0.154
GMDS (UniProt O60547),-0.019,-0.035,-0.01,0.004,0.012,-0.013,-0.016,0.018,0.001,-0.021
